Out of some 360,000 compounds screened, about 8,200 (2.3%) were called active. The entries come from a sample that favours actives as a whole. Unmarked numbers belong to inactive results. Cut-off read from the data, not from the text of the source: active = inhibition above about 27%; inactive = the rest.
The compounds below were run against Fructose-bisphosphate aldolase (Mycobacterium tuberculosis (strain ATCC 25618 / H37Rv)) (UniProt P9WQA3) (assay: Mtb FBA enzyme inhibitors, primary screen, biochemical, fluorescence, strain H37Rv (AID 588726;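 note: 0% = vehicle and 100% = reference inhibitor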)). Conditions: purified M. tuberculosis FBA, fluorescence read-out, at 1 µM, hits give high values.
Sequence of Fructose-bisphosphate aldolase (Mycobacterium tuberculosis (strain ATCC 25618 / H37Rv)) (P9WQA3 whole entry, looked up): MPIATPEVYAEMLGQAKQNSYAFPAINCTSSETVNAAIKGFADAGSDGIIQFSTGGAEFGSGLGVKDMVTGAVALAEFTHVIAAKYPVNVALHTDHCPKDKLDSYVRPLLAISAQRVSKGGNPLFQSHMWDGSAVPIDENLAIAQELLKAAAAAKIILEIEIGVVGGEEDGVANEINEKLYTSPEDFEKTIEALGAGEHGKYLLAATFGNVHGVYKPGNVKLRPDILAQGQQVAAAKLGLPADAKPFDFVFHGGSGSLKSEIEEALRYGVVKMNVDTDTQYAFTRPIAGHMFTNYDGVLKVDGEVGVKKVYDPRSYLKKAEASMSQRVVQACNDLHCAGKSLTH

**Q.** How did the inhibition turn out when `Cc1cc(C)cc(OCC(=O)NNC(=O)c2cc3ccccc3oc2=O)c1` was run?
**A.** 1.86%

**Q.** With `O=C(NCC1CC1)c1onc(CSc2ccccc2)c1C(=O)NCC1CC1` as the compound, how does the inhibition read?
**A.** 3.54%

**Q.** Which inhibition does the source give for `C=Cc1ccc(C(=O)N2CCCC(CCC(=O)N3CCN(c4ccccn4)CC3)C2)cc1` (centres undefined) here?
**A.** -0.65%

**Q.** With `Cc1ccc(C(=O)NC2CCN(C(=O)Nc3ccccc3Cl)CC2)cc1` as the compound, how does the inhibition read?
**A.** -1.09%

**Q.** With `COC(=O)C1=C(N)Oc2cc(C)[nH]c(=O)c2C1c1ccc(Cl)cc1` (centres undefined) as the compound, how does the inhibition read?
**A.** -1.06%

**Q.** `O=C(Nc1nnc(C2=COCCO2)o1)c1ccc([N+](=O)[O-])s1` was tested. Which inhibition did it give?
**A.** -5.53%

**Q.** Which inhibition does the source give for `CCc1nc(N2CCN(C(C)=O)CC2)c2c3c(sc2n1)CCCC3` here?
**A.** -1.16%

**Q.** With `Cc1cnc(C(=O)OCC(=O)N2CCc3ccccc32)cn1` as the compound, how does the inhibition read?
**A.** 69% (active)

**Q.** How did the inhibition turn out when `Fc1ccc(COc2ccc(-c3nnco3)cc2)cc1` was run?
**A.** -0.19%

**Q.** With `O=C1c2ccccc2NC(c2ccccn2)N1NS(=O)(=O)c1ccccc1` (centres undefined) as the compound, how does the inhibition read?
**A.** 11.3%

**Q.** For `CC(=O)NC(CC(=O)Nc1nccs1)c1ccccc1` (centres undefined), which inhibition is on record?
**A.** 6.36%

**Q.** Which inhibition does the source give for `O=C(CN1CCN(C(=O)C2CCCO2)CC1)Nc1c(Cl)cccc1Cl` (centres undefined) here?
**A.** -2.38%

**Q.** With `CN(C)Cc1c(O)ccc2c(=O)c(-c3ccccc3Cl)coc12` as the compound, how does the inhibition read?
**A.** 96.3% (active)

**Q.** With `CC(=O)Nc1ccc(-c2nc3ccccc3o2)cc1` as the compound, how does the inhibition read?
**A.** 60.6% (active)

**Q.** Which inhibition does the source give for `CCOc1ccc(NC(=O)COc2ccc(C(=O)NC3CCCc4ccccc43)cc2OC)cc1` (centres undefined) here?
**A.** 3.93%

**Q.** `Cc1ccc(S(=O)(=O)N(C)CC(=O)OCC(=O)N2CC(=O)Nc3ccccc32)cc1` was tested. Which inhibition did it give?
**A.** 0.54%

**Q.** For `CC(=O)c1cccc(-n2nnnc2SCC(=O)NNC(=O)C2CCCCC2)c1`, which inhibition is on record?
**A.** 3.69%

**Q.** `N#CC1(NC(=O)COc2ccc3oc4ccccc4c3c2)CCCCC1` was tested. Which inhibition did it give?
**A.** -0.49%

**Q.** `Cc1cc(=O)oc2c(C)c(OCC(=O)N3CCN(Cc4ccc5c(c4)OCO5)CC3)ccc12` was tested. Which inhibition did it give?
**A.** 20.6%

**Q.** `COc1ccc2oc(N)nc2c1` was tested. Which inhibition did it give?
**A.** 0.46%

**Q.** How did the inhibition turn out when `CCc1cccc2c(C=C(C#N)C#N)cn(CC(=O)N3CCCCC3)c12` was run?
**A.** -1.66%

**Q.** With `O=C(NC1CCCC1)C(c1ccccn1)N(C(=O)c1csnn1)C1CCCC1` (centres undefined) as the compound, how does the inhibition read?
**A.** 2.16%

**Q.** `COc1ccc(CCN2CC(C(=O)OCC(=O)NCc3ccccc3Cl)CC2=O)cc1OC` (centres undefined) was tested. Which inhibition did it give?
**A.** -0.32%

**Q.** How did the inhibition turn out when `CCCCSc1nnc(-c2ccc(C)cc2)o1` was run?
**A.** 3.13%

**Q.** For `COCCNc1nc(-n2nc(C)cc2C)nc2sc3c(c12)CCCC3`, which inhibition is on record?
**A.** 35.2% (active)

**Q.** How did the inhibition turn out when `CCNC(=S)N(CCN(CC)CC)Cc1cc2cc3c(cc2[nH]c1=O)OCCO3` was run?
**A.** 22%

**Q.** `C#Cc1cc(N2CCN(C(=O)c3ccoc3)CC2)n2nc(-c3cccc(Cl)c3)cc2n1` was tested. Which inhibition did it give?
**A.** 51.1% (active)

**Q.** How did the inhibition turn out when `N#CC1(Nc2ccc3c4c(cccc24)CC3)CCCCC1` was run?
**A.** 48% (active)

**Q.** For `Cc1ccc(Cc2c(-c3ccccc3)nc3ccc(Cl)cn23)cc1`, which inhibition is on record?
**A.** -2.09%

**Q.** With `COc1ccccc1-n1c(C)nc2cc(C(=O)NCc3ccc4c(c3)OCO4)ccc21` as the compound, how does the inhibition read?
**A.** 0.13%

**Q.** For `COc1ccc(S(=O)(=O)Nc2ccc3oc(C)c(C(C)=O)c3c2)cc1`, which inhibition is on record?
**A.** 0.55%

**Q.** For `O=C(CN1C(=O)NC2(CCCC2)C1=O)Nc1ccc(F)c(F)c1F`, which inhibition is on record?
**A.** -0.1%

**Q.** Which inhibition does the source give for `CCOC(=O)N1CCC(NC(=O)c2cnn3ccccc23)CC1` here?
**A.** 30.3% (active)

**Q.** For `CC(NC(=O)COc1ccccc1)C(=O)NC1=NCCS1` (centres undefined), which inhibition is on record?
**A.** 2.42%

**Q.** Which inhibition does the source give for `COc1ccccc1NC(=O)CCC(=O)OC(C)C(=O)c1ccccc1` (centres undefined) here?
**A.** 2.76%

**Q.** `CCC(=O)Nc1ccc2nc(C)n(Cc3ccccc3Cl)c(=O)c2c1` was tested. Which inhibition did it give?
**A.** -0.06%

**Q.** Which inhibition does the source give for `CCN(CC)c1ccc(NC(=O)C2CCC(CNc3c(N4CCCC4)c(=O)c3=O)CC2)c(C)c1` (centres undefined) here?
**A.** -0.83%

**Q.** With `Cc1cc(C(=O)COc2ccc(Br)cc2F)c(C)n1C1CC1` as the compound, how does the inhibition read?
**A.** 0.29%

**Q.** `CC(=O)Oc1ccc2c(C)c(CC(C)O)c(=O)oc2c1` (centres undefined) was tested. Which inhibition did it give?
**A.** 797% [above what the read-out allows, likely interference] (active)

**Q.** `COc1cc(OC)cc(-c2c(-c3ccc(F)cc3)c3cc(-c4ccc5cc[nH]c5c4)ccc3n2C)c1` was tested. Which inhibition did it give?
**A.** 26.4%

**Q.** How did the inhibition turn out when `Cc1ccc(Cn2c(C)c3cnn(CC(=O)NCCN4CCOCC4)c(=O)c3c2C)cc1` was run?
**A.** -0.73%

**Q.** How did the inhibition turn out when `O=C(Nc1cccc(F)c1)[C@@H]1CCCN1` was run?
**A.** 4.68%

**Q.** For `Cc1noc(C)c1CCC(=O)O`, which inhibition is on record?
**A.** 1.72%

**Q.** `CCC(C)N(C(=O)COC(=O)C1C(C(=O)OC)=C(C)NC(C)=C1C(=O)OC)C1CCS(=O)(=O)C1` (centres undefined) was tested. Which inhibition did it give?
**A.** 74.9% (active)

**Q.** For `CCOC(=O)c1c(-c2ccccc2)oc2ccc(OCC(=O)NN)cc12`, which inhibition is on record?
**A.** 58.4% (active)

**Q.** For `O=C(NCc1ccco1)c1sc2cccc(F)c2c1Cl`, which inhibition is on record?
**A.** 5.05%

**Q.** With `CCOCCCNC(=O)C(NC(=O)CNC(=O)c1ccccc1)c1ccc(OC)cc1` (centres undefined) as the compound, how does the inhibition read?
**A.** -0.07%

**Q.** Which inhibition does the source give for `O=C(CCNC(=O)c1ccc(Br)cc1)NCC(c1ccco1)N1CCCCC1` (centres undefined) here?
**A.** -0.35%

**Q.** `O=C1OCCN1C(=O)[C@H]1[C@H](c2ccc(Cl)cc2)C(c2cccc(Cl)c2)=NN1c1ccc(Br)cc1` was tested. Which inhibition did it give?
**A.** 57.4% (active)

**Q.** For `O=C1c2ccccc2-c2ccccc2NC1O` (centres undefined), which inhibition is on record?
**A.** -1.24%

**Q.** How did the inhibition turn out when `COc1ccc(OC)c2[nH]c(=O)c(CCNC(=O)C(=O)c3c[nH]c4ccccc34)cc12` was run?
**A.** -5.42%

**Q.** With `O=C(COc1ccc(Cl)cc1Cl)NCCCNC(=O)c1cnccn1` as the compound, how does the inhibition read?
**A.** 4.96%

**Q.** How did the inhibition turn out when `CCCCC(=O)NNC(=S)NC(=O)C(c1ccccc1)c1ccccc1` was run?
**A.** 6.76%

**Q.** How did the inhibition turn out when `Cc1cc(N=Nc2ccc3ccccc3c2)ccc1O` was run?
**A.** -3.13%

**Q.** How did the inhibition turn out when `N#Cc1cccc(NC(=O)CCC2CCCC2)c1` was run?
**A.** -3.71%

**Q.** For `CC1(C(=O)NCc2cccc3ccccc23)CCN1Cc1ccc(-c2ccccc2)o1` (centres undefined), which inhibition is on record?
**A.** 2.7%

**Q.** For `Cc1ccc(NC(=O)C(CC(=O)O)C2CCCO2)c(C)c1` (centres undefined), which inhibition is on record?
**A.** 2.55%

**Q.** `O=C1NC2(CCCCC2)N=C1c1ccccc1` was tested. Which inhibition did it give?
**A.** 1.74%

**Q.** How did the inhibition turn out when `Nc1c(N(CCO)C(=O)C2CCCCC2)c(=O)[nH]c(=O)n1Cc1ccccc1` was run?
**A.** 5.19%
